PTAP TSG101 blk: blocks PTAP/TSG101 interaction to inhibit HIV-1 budding. Q99816. Fluorescence polarization, FITC-PTAP peptide / Tsg101 binding. 340,000 tested, under 10 active. Potency, µM (series often up to 115 µM), without a hit: top-dose activity change, negative = inhibition, most hits filed as inhibitors. AID 493005; active = well fitted inhibition curve with a large enough effect in the main read-out, with a control signal flat, not every such curve was filed as active; inconclusive = small, poorly fitted or top-dose-only effect, or effect the other way, or a change in a side signal; inactive = no such curve, though single readings can be large or run the other way; also: % of control where 0% means no effect
Target sequence (Q99816 whole entry, looked up): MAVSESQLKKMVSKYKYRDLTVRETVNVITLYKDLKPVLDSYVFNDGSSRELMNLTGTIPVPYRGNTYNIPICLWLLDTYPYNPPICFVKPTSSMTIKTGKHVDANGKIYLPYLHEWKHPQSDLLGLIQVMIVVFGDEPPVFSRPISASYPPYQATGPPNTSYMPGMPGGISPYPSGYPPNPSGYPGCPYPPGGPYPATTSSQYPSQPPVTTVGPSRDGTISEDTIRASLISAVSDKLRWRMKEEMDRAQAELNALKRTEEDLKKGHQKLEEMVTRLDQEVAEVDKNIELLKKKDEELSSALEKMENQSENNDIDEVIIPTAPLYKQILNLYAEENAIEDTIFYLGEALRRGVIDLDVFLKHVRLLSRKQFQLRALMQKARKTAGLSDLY
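Steps: Tsg101 binding domain dispensed (10 uM final), compounds pinned in DMSO, FITC-labeled PTAP-motif peptide added (50 nM final); after 20 min binding at room temperature, polarization measured.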
KB-3-1 cytotox: kills parental KB-3-1 adenocarcinoma cells. KB-3-1 viability, CellTiter-Glo ATP luminescence, 72 h. hit rate 1.4% among 400,000. Potency, µM (highest dose often 46.1 µM), hits mostly cytotoxic; also: % is scaled to controls: 0 for no effect and ±100 for the full control effect; nearly all actives have a fitted effect of over 60% in size
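72 h, 37 °C compound treatment of KB-3-1 parental cells; CellTiter-Glo added, 10 min, luminescence read. Data corrected against DMSO-only plates and normalized before curve fitting.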
RGS4 inhibitor: inhibitors of human regulator of G protein signaling 4. P49798. Transcreener GDP fluorescence polarization, RGS4-accelerated GTP hydrolysis. Potency, µM (titrated, usually from 114 µM), for inactives: at the top dose activity change, negative = inhibition, most hits filed as inhibitors. hit rate 0.039% among 390,000. AID 504845; also: % is scaled to controls: 0 for no effect and ±100 for the full control effect; nearly all actives have a fitted effect of over 75% in size
Target sequence (P49798 whole entry, looked up): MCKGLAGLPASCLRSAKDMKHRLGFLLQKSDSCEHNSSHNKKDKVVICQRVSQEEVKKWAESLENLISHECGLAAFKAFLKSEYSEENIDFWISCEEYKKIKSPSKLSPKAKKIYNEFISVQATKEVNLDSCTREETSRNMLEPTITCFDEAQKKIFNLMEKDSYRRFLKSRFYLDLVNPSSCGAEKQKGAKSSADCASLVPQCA
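MLSMR compounds (23 nl, pin-transferred) preincubated 10 min at room temperature with a 500nM (2x) first reagent, then RGS4 at 900nM (2x) plus Transcreener GDP mix added; fluorescence polarization (620/688 nm) read before and after 90 min at 30 °C.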
SW480 rereplic: DNA re-replication induction in SW480 cells. SW480 DNA re-replication, Hoechst DNA content imaging, 48 h. Potency, µM (series often up to 46.1 µM), for the others: at the top dose re-replication activation, actives largely listed as activators. hit rate 1.8% among 340,000. AID 624297; also: % of control where 0% means no effect; nearly all actives have a fitted effect of over 55% in size
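Quantitative HTS format with DMSO vehicle controls; 48 hr drug incubation at 37 C, then 40 min Hoechst staining and scanning imager measurement at 405 nm excitation.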
KB-V1 cytotox: KB-V1 MDR subline cytotoxicity. hit rate 3.4% among 400,000. AID 1347076. Potency, µM (top dose mostly 46.1 µM), most hits filed as cytotoxic. KB-V1 MDR cells viability, CellTiter-Glo, 72 h; also: % is scaled to controls: 0 for no effect and ±100 for the full control effect; nearly all actives have a fitted effect of over 60% in size
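Following 72 h at 37 degrees C with compound, KB-V1 cell viability was read by CellTiter-Glo luminescence, medium being phenol-red-free DMEM plus 10% FBS; concentration-response parameters came from normalized, curve-fitted qHTS data.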
MCF10A rereplic: inducers of DNA re-replication in MCF 10A breast cells. MCF 10A DNA re-replication, Hoechst nuclear intensity, 48 h. Potency, µM (titrated, usually from 46.1 µM), for the others: top-dose activity, positive = re-replication, usual class: activators. hit rate 2.9% among 350,000; also: % of control where 0% means no effect; nearly all actives have a fitted effect of over 50% in size
An asterisk follows results filed as active; i = inactive; ? = inconclusive; . = not tested or not shown; ! = not active in a repeat; [ ] = dose if it differs, or a comment. An excerpt weighted towards active compounds, which were near 6.6% of everything screened. Unless noted, calls follow the shape of the dose curve; as a rule, active = well fitted curve in the direction sought with a large enough effect; inconclusive = small, poorly fitted or top-dose-only effect, or another doubt; inactive = no such curve, though single readings can be large; an effect the other way counts as inactive or inconclusive. Potency is read from the fitted curve at half-maximal effect.

SMILES	PTAP TSG101 blk	KB-3-1 cytotox	RGS4 inhibitor	SW480 rereplic	KB-V1 cytotox	MCF10A rereplic
CC1CC1C(=O)Nc1nc(-c2ccccc2)cs1 (centres undefined)	-1.1%	i	-8.3%	0.0%	i	7.4%
COc1ccc(C(=O)On2c(-c3ccc(Br)cc3)nc3ccccc3c2=O)cc1	-0.4%	?	-5.7%	?	?	9.2µM*
COc1cc(OC)cc(C(=O)N[C@H](C(=O)NC2=NCCS2)C(C)C)c1	-0.5%	i	16.4%	-1.4%	11.6µM*	-1.0%
Cc1ccc(NC(=O)CCC(=O)N2Cc3ccccc3Oc3ncccc32)cc1	.	i	-0.9%	.	i	.
O=C(c1ccccc1)c1ccc2ccccc2c1	-3.5%	i	4.8%	-7.2%	i	?
Cc1cccc(-c2nc(NCCCN3CCOCC3)c3ccccc3n2)c1	-0.6%	?	26.1%	-2.1%	i	?
C=CCOc1ccc(/C=C2\SC(=S)N(N3CCOCC3)C2=O)cc1	1.7%	i	-2.7%	5.8µM*	i	-3.5%
COc1cccc(NC(=O)CSc2nnc3c(n2)[nH]c2ccc(C)cc23)c1	0.2%	i	?	?	i	?
Cc1cc(C)cc(OCC(=O)Nc2ccc3c4c(cccc24)CC3)c1	0.8%	i	5.6%[11.4 µM]	0.8%	i	?
CCC(/C=C1\Sc2ccc(OC)cc2N1CCO)=C\c1sc2ccc(OC)cc2[n+]1CCO	-2.2%	2.91µM*	?	-0.2%	i	?
CCOc1cc(C2c3c(oc4ccccc4c3=O)C(=O)N2Cc2ccc3c(c2)OCO3)ccc1O (centres undefined)	.	i	-0.1%	.	i	.
Cn1c(=O)oc2cc(S(=O)(=O)Nc3ccccc3)ccc21	1.2%	i	?	-1.9%	i	-12.6%
O=C(Nc1cccc2cccnc12)c1ccc(Br)cc1	.	.	-8.1%	.	.	.
O=C(NCc1cccnc1)/C(=C/c1ccc(-c2cccc(C(F)(F)F)c2)o1)NC(=O)c1ccccc1	-1.1%	i	-22.3%	1.0%	16.4µM*	?
Cc1nn(C(C)C(=O)NCc2ccco2)c(C)c1[N+](=O)[O-] (centres undefined)	3.0%	i	-12.5%	7.5%	i	-3.6%
Cc1ccc2c(c1)c1c3n2CCN=C3CCC1	-0.9%	?	-46.7%	4.9%	14.6µM*	23.7%
CC(C)CC1Nc2ncnc(N3CCN(c4ccccn4)CC3)c2N(Cc2ccc(Cl)cc2)C1=O (centres undefined)	-5.7%	?	10.1%	12.7%	23.1µM*!	80.6%
c1ccc(-c2nc(NCCCN3CCOCC3)c3ccccc3n2)cc1	-4.7%	i	2.2%	7.2%	6.51µM*	?
N#Cc1ccc(CSc2nc3c(c(=O)[nH]2)CCCC3)cc1	.	i	13.9%	.	i	.
O=C(NCCC1=CCCCC1)C(=O)NCC1OCCCN1S(=O)(=O)c1ccccc1 (centres undefined)	-0.2%	i	-18.8%	-2.2%	9.2µM*	-2.1%
O=C(Cn1nc(-c2ccc(Cl)cc2)ccc1=O)N1CCN(c2ccccc2)CC1	-1.1%	i	-17.4%	3.2%	20.6µM*	3.8%
CC(=O)c1cccc(NC(=O)c2cccc(NC(=O)c3ccco3)c2)c1	5.2%	i	?	-35.5%	i	11.8%
Brc1ccc(Nc2c3c(nc4nncn24)CCC3)cc1	.	.	1.2%	.	.	.
O=C(Nc1cccc(S(=O)(=O)N2CCOCC2)c1)C1COc2ccccc2O1 (centres undefined)	-2.8%	i	-9.2%	1.4%	i	-0.9%
Cc1sc2ncnc(N3CCN(Cc4ccccc4)CC3)c2c1-c1ccccc1	-0.2%	?	-10.9%	9.5%	10.3µM*	16.4µM*
SMILES	PTAP TSG101 blk	KB-3-1 cytotox	RGS4 inhibitor	SW480 rereplic	KB-V1 cytotox	MCF10A rereplic
Cc1ccc(C(=O)NC(=S)Nc2cccc3c(C)cc(C)nc23)cc1	-4.1%	?	11.7%	-1.3%	14.6µM*	?
CC1CCc2cc(F)cc3c2N1C(=O)C(C(=O)Nc1cnccn1)C3=O (centres undefined)	.	i	1.8%	.	i	.
O=C(/C=C/c1ccc([N+](=O)[O-])s1)N1CCN(c2ccccc2)CC1	-6.2%	i	-27.7%	26.6%	i	?
Cc1cc(S(=O)(=O)N2CCCC2)ccc1OCC(=O)NCc1ccccn1	-3.1%	i	15.4%	-5.6%	?	-12.1%
O=C(Oc1ccc2[nH]cc(CCN3C(=O)c4ccccc4C3=O)c2c1)c1ccco1	-2.6%	i	-2.8%	-8.1%	i	11.6µM*
CCN(CC)CCCNC(=O)c1nn(C)c2c1CSc1ccccc1-2	.	.	-12.1%	.	.	.
c1ccc2c(c1)CCN(c1ncnc3c1[nH]c1ccccc13)C2	-6.6%	i	12.1%	?	9.2µM*	?
CCCCC(C(=O)NC(C)(C)C)N(Cc1ccccc1Cl)C(=O)c1snc(C(N)=O)c1N (centres undefined)	-10.8%	i	-8.5%	-3.1%	i	?
N#CC1=C(N)C2=CCCC[C@H]2[C@H](c2cccc(F)c2)C1(C#N)C#N	-0.7%	i	?	18.7%	i	20.6µM*
CCOC(=O)c1sc2ccccc2c1S(=O)(=O)Nc1ccc(CC)cc1	.	?	-10.0%	.	?	.
Cc1cccc(NC(=O)CN2C(=O)CCc3ccccc32)c1C	.	i	25.5%	.	i	.
O=S(=O)(c1ccc(F)cc1)N1CCN(c2nc(-c3ccc(F)cc3)nc3cc(Cl)ccc23)CC1	.	.	35.6%	.	.	.
COc1ccc(C(C#N)N2N=C(C)CC2c2ccccc2)cc1 (centres undefined)	0.0%	i	2.7%	-6.6%	i	4.3%
CC(=O)c1ccc2c(c1)C1C=CCC1C(c1ccncc1)N2 (centres undefined)	-7.0%	?	-26.7%	-1.6%	23.1µM*	-8.8%
Cc1cc2c(cc1C)N[C@]1(C[C@H]3CCCC(=O)N4CC[C@@H](C1)[C@@H]34)C(=NC1CCCCC1)N2	.	i	.	.	i	.
CCCC1=C/C(=C/c2ccc(-c3ccccc3OC)o2)C(=O)O1	0.5%	i	?	23.1µM*	i	10.3µM*
COc1ccc(C2C=C3CNS(=O)(=O)C3CC2OC(=O)c2cccc(C)c2)cc1 (centres undefined)	.	.	11.1%	.	.	.
CC1CCCCN1CC(O)COCCC12CC3CC(CC(C3)C1)C2 (centres undefined)	-4.5%	16.4µM*	24.0%	?	?	5.3%
CN(C)c1ccc(-c2c(-c3ccc4c(c3)OCO4)noc2-c2ccsc2)cn1	.	?	5.9%	?	10.3µM*!	?
O=C(c1cnc2ccc3ccccc3c2c1)c1cc(F)ccc1O	0.9%	?	4.4%[11.4 µM]	3.66µM*	3.66µM*	?
CCOc1ccccc1CNC(=O)CCn1c(=O)c2cccn2c2ccc(F)cc21	.	.	20.3%	.	.	.

Bioassay records from PubChem.
